Inconclusive results are not listed. Entries that show only a call come without a potency. Calls of active or inactive are those of the source. Calls follow the shape of the dose curve; as a rule, active = well fitted curve in the direction sought with a large enough effect; inconclusive = small, poorly fitted or top-dose-only effect, or another doubt; inactive = no such curve, though single readings can be large; an effect the other way counts as inactive or inconclusive.

Sequence of Cytochrome P450 3A4 (Homo sapiens) (P08684 whole entry, looked up): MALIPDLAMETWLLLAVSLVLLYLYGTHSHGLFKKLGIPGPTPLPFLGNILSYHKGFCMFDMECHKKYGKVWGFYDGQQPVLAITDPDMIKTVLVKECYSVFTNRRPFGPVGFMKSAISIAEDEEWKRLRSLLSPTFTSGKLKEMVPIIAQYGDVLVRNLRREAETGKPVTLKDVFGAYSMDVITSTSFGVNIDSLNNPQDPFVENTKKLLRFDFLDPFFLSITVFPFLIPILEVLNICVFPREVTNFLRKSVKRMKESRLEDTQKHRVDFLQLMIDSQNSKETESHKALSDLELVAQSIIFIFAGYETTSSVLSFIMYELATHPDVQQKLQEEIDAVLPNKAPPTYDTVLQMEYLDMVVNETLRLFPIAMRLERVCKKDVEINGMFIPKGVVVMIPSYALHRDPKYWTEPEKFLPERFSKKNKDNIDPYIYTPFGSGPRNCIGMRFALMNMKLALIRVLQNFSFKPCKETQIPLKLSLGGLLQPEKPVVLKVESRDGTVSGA
Sequence of Cytochrome P450 2D6 (Homo sapiens) (P10635 whole entry, looked up): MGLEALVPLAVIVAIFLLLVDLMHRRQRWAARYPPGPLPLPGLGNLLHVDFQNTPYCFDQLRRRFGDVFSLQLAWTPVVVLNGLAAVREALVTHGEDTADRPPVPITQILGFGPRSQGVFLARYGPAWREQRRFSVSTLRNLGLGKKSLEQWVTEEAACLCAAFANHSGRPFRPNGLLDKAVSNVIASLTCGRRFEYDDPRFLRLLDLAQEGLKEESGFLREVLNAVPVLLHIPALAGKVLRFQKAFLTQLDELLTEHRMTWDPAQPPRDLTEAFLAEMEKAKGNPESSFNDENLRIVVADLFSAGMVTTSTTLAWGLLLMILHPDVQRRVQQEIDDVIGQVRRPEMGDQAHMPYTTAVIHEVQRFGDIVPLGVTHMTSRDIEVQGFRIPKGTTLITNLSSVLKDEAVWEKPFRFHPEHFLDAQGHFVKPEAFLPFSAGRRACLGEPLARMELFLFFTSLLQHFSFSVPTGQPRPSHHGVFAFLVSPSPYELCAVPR

The target of one assay is Cytochrome P450 3A4 (Homo sapiens) (UniProt P08684). Kind of assay: qHTS Assay for Activators of Cytochrome P450 3A4 (AID 885). Also: nearly all actives have a fitted effect of over 65% in size. The following applies: recombinant CYP3A4, Luciferin-PPXE luminescence, 60 min; series mostly up to 57.1 µM. In outline:
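Luminescent readout of luciferin formed from 25 uM Luciferin-PPXE (KM level) by 20 nM CYP3A4 in 200 mM KPO4, with 60 min NADPH-driven reaction at room temperature after 10 min compound exposure. Ketoconazole (57 uM) defined 100% inhibition.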
On to `CO[C@@H]1COC(=O)C/C=C\[C@H](C)COC(=O)[C@H](Cc2ccccc2)NC(=O)C/C=C\[C@H]1C`, for which the activity change, positive = activation is -56.6% [at 11.4 µM] (inactive). For the molecule `COc1ccc(-c2coc3c(OC)c(OC)cc(O)c3c2=O)cc1`, the Potency entry is “inactive”. In the case of `C=CCc1cccc(C2C(C)CCC3C(=O)N4C(CCC(C)C4c4cccc(CC=C)c4)C(=O)N32)c1` (stereo not given), the activity change, positive = activation was -58.4% [at 11.4 µM] (inactive). The same measure, in the same setting: the same measure for `C/C(CCN1CCc2nc(-c3ccccc3)c(-c3ccccc3)cc2C1)=N\OC[C@@H](C)[C@H](OCc1ccccc1)C(C)C`: -51.7% [at 11.4 µM] (inactive); for `CCC12C=C(/C=C/c3ccccc3)C(CC)(C1)C(c1ccccc1)CC2=O` (stereo not given): -32.8% [at 11.4 µM] (inactive). The same measure, in the same setting: the same measure for `C/C(CCN1CCCCc2nc(C)c(C)cc21)=N\OC[C@@H](C)[C@H](OCc1ccccc1)C(C)C`: -49.2% [at 11.4 µM] (inactive); for `C/C(CCN1CCc2nc(-c3ccccc3)c(-c3ccccc3)cc2C1)=N\O[C@@H](C)CN1CCCc2nc(C)c(C)cc21`: -58.8% [at 11.4 µM] (inactive); for `CC(=O)OC[C@@H]1O[C@@H](O/N=C2/C[C@@H](O)[C@@H](O)[C@@H]3[C@@H]4C(=O)N(c5cccc(Oc6ccccc6)c5)C(=O)[C@H]4CC[C@H]23)[C@H](OC(C)=O)[C@H](OC(C)=O)[C@@H]1OC(C)=O`: -36.6% [at 11.4 µM] (inactive).

Take `CCC1CN2CCc3cc(OC)c(OC)cc3C2CC1CC1NCCc2cc(OC)c(OC)cc21` (stereo not given): the Potency result is “inactive”. For `CO[C@H]1COC(=O)C/C=C\[C@@H](C)COC(=O)[C@@H](OCc2ccccc2)/C=C\[C@@H]1C`, the activity change, positive = activation is -63.8% [at 11.4 µM] (inactive). As for `COC(=O)[C@@H]1CC[C@H](C)[C@@H](c2ccc(C)cc2)N1C(=O)c1ccc(/C=N\OC[C@@H]2O[C@H](c3ccccc3)C=C[C@@H]2Oc2ccc(OC)cc2)cc1`, the activity change, positive = activation was -30% [at 11.4 µM] (inactive). In the case of `CC(C)CN1CCc2nc(-c3ccccc3)c3c(c2C1)COC(C)C3` (stereo not given), the activity change, positive = activation was -40.3% [at 11.4 µM] (inactive). Still for that read-out and setting: the same measure for `C=CC[C@@H]1C=C[C@@H](O/N=C\C[C@@H]2C=C[C@H](OC(C)=O)[C@H](COC(C)=O)O2)[C@@H](CO)O1`: -49.3% [at 11.4 µM] (inactive). Regarding `COc1ccc(-c2ccc3c(n2)CCCN3C[C@H](O)CN2CCCc3nc(-c4ccc(Br)cc4)ccc32)cc1`, the activity change, positive = activation was -31.9% [at 11.4 µM] (inactive).

Regarding `C/C=C/C1Oc2ccc(OC)cc2N2C(=O)C(C)C(OCOC)C12` (stereo not given), the activity change, positive = activation was -50.7% [at 11.4 µM] (inactive).

Another assay concerns the target Cytochrome P450 2D6 (Homo sapiens) (UniProt P10635). Put plainly: qHTS Assay for Inhibitors and Substrates of Cytochrome P450 2D6 (AID 891).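 Also: luciferin methyl ether substrate demethylated by CYP2D6 with NADPH regeneration; nearly all actives have a fitted effect of over 60% in size.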 Particulars: recombinant CYP2D6, luciferin-ME EGE luminescence; series mostly up to 11.4 µM. In outline: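 Luminescent read-out of luciferin formed by 5 nM human CYP2D6 demethylating 30 uM Luciferin-ME EGE (Km level) over 60 min at room temperature after NADPH regeneration addition. Data normalized to full inhibition by 1.43 uM quinidine.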
On the technique in general: Quantitative high-throughput screening tests each substance at several concentrations.
For the molecule `COc1ccc(OC)c(-c2ccccc2/C=N/NS(=O)(=O)c2ccc(C)cc2)c1`, the Potency entry was “inactive”.

As for `COC(=O)C(/C=C/C(C)Cc1cc(Br)cc(OCc2ccccc2)c1OC)OCc1ccccc1` (stereo not given), the Potency entry is “inactive”. As for `COC(=O)NC(/C=C/c1ccccc1)[C@]1(C(C)=O)CCCC1=O` (stereo not given in full), the Potency result is “inactive”. In the case of `C[C@@H]1/C=C\CC(=O)OC[C@H](C)C(=O)N[C@@H](Cc2ccccc2)C(=O)OC1`, the Potency result was “inactive”. For the molecule `COC1(C#CC2C=CC(OC(C)=O)C(COC(C)=O)O2)CCCCC1` (stereo not given), the Potency entry was “inactive”.

`CC1CCC2C(=O)OC(CO)CN2C1c1ccc(Br)cc1` (stereo not given): the Potency result is “inactive”.

Take `CCC12C=C(/C=C/c3ccccc3)C(CC)(C1)C(c1ccccc1)CC2=O` (stereo not given): the Potency result is “inactive”.

For `C/C=C/C1Oc2ccc(OC)cc2N2C(=O)C(C)C(OCOC)C12` (stereo not given), the Potency result is “inactive”.

The target in the next assay is Cytochrome P450 2C19 (Homo sapiens) (UniProt P33261). Kind of assay: qHTS Assay for Inhibitors and Substrates of Cytochrome P450 2C19 (AID 899). Also: nearly all actives have a fitted effect of over 60% in size. Also: potency is read from the fitted curve at half-maximal effect. Particulars: recombinant CYP2C19, luciferin-H EGE luminescence; series mostly up to 11.4 µM. Put shortly: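 In 50mM KPO4, the reaction held 5nM enzyme and KM-level (10uM) Luciferin-H EGE; it ran 60 min at 37C after NADPH regeneration and a 10 min compound preincubation. Luminescence values were scaled to 57uM ketoconazole as complete inhibition.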
Sequence of Cytochrome P450 2C19 (Homo sapiens) (P33261 whole entry, looked up): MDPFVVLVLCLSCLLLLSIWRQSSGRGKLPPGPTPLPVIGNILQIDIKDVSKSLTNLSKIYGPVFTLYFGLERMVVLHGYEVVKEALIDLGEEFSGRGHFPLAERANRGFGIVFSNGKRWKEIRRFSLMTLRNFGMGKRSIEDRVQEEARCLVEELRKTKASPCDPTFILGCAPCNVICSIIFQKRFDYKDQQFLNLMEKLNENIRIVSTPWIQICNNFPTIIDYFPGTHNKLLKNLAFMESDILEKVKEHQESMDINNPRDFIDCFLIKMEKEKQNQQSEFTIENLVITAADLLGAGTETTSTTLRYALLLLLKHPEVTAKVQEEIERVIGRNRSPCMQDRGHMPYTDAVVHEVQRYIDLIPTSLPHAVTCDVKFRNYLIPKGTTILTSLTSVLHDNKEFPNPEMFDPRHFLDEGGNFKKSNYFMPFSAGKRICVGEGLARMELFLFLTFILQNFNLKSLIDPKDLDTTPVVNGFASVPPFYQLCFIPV
As to `COc1ccc(OC)c(-c2ccccc2/C=N/NS(=O)(=O)c2ccc(C)cc2)c1`, the Potency is 100 nM (active).

Consider `COC(=O)C(/C=C/C(C)Cc1cc(Br)cc(OCc2ccccc2)c1OC)OCc1ccccc1` (stereo not given), for which the Potency result is “inactive”. With `C[C@@H]1O[C@H]2C3=C(C(=O)[C@H]4O[C@@H]4[C@H]3O)[C@@H]1[C@@H]1[C@@H](C)OC=C3[C@H](O)[C@H]4O[C@@H]4/C(=N\OCc4ccccc4)[C@]312`, the Potency is 631 nM (active). Consider `CC(C)CO/N=C1/C[C@@H](O)[C@@H](O)[C@@H]2[C@@H]3C(=O)N(Cc4ccc5c(c4)OCO5)C(=O)[C@H]3CC[C@H]12`, for which the Potency is 3980 nM (active).

For the molecule `O=C1[C@@H]2[C@H]3[C@H](O)[C@H](O)C/C(=N/OC[C@@H](O)COCc4ccco4)[C@@H]3CC[C@H]2C(=O)N1c1ccc(F)cc1F`, the Potency result is “inactive”. As to `CC1Cc2c(-c3ccccc3)nc3c(c2CO1)CN(CCOc1ccccc1)CC3` (stereo not given), the Potency entry was “inactive”. As to `CC1CCC2C(=O)OC(CN3C(=O)c4ccccc4C3=O)CN2C1c1ccc(Br)cc1` (stereo not given), the Potency result was “inactive”. On to `COC(=O)NC(/C=C/c1ccccc1)[C@]1(C(C)=O)CCCC1=O` (stereo not given in full), for which the Potency result was “inactive”. Regarding `CC/C=C\CC[C@H](OC(=O)c1ccc(Br)cc1)C1=CCCCC1=O`, the Potency was 2000 nM (active).

In the case of `C[C@@H]1/C=C\CC(=O)OC[C@H](C)C(=O)N[C@@H](Cc2ccccc2)C(=O)OC1`, the Potency entry was “inactive”. In the case of `COC1(C#CC2C=CC(OC(C)=O)C(COC(C)=O)O2)CCCCC1` (stereo not given), the Potency result is “inactive”. On to `CC(=O)OC[C@@H]1O[C@H](C/C=N\OCC[C@H]2C=C[C@H](OC(C)=O)[C@@H](COC(C)=O)O2)C=C[C@@H]1OC(C)=O`, for which the Potency result was “inactive”. `CC1CCC2C(=O)OC(CO)CN2C1c1ccc(Br)cc1` (stereo not given): the Potency is 158 nM (active). For the molecule `O=C1[C@@H]2[C@H]3[C@H](O)[C@H](O)C/C(=N/OC[C@@H](O)COCc4ccco4)[C@H]3CC[C@H]2C(=O)N1c1ccc(F)cc1F`, the Potency entry is “inactive”. With `CO[C@@H]1COC(=O)C/C=C\[C@H](C)COC(=O)[C@H](Cc2ccccc2)NC(=O)C/C=C\[C@H]1C`, the Potency is 2510 nM (active).

For the molecule `C=CCc1cccc(C2C(C)CCC3C(=O)N4C(CCC(C)C4c4cccc(CC=C)c4)C(=O)N32)c1` (stereo not given), the Potency entry is “inactive”. Regarding `C/C(CCN1CCc2nc(-c3ccccc3)c(-c3ccccc3)cc2C1)=N\OC[C@@H](C)[C@H](OCc1ccccc1)C(C)C`, the Potency was 1580 nM (active). In the case of `CCC12C=C(/C=C/c3ccccc3)C(CC)(C1)C(c1ccccc1)CC2=O` (stereo not given), the Potency is 5010 nM (active). Consider `CC(=O)OC[C@@H]1O[C@@H](O/N=C2/C[C@@H](O)[C@@H](O)[C@@H]3[C@@H]4C(=O)N(c5cccc(Oc6ccccc6)c5)C(=O)[C@H]4CC[C@H]23)[C@H](OC(C)=O)[C@H](OC(C)=O)[C@@H]1OC(C)=O`, for which the Potency entry is “inactive”. For `COC(=O)[C@@H]1CC[C@H](C)[C@@H](c2ccc(C)cc2)N1C(=O)c1ccc(/C=N\OC[C@@H]2O[C@H](c3ccccc3)C=C[C@@H]2Oc2ccc(OC)cc2)cc1`, the Potency was 50.1 nM (active). Still for that read-out and setting: then `CC(C)CN1CCc2nc(-c3ccccc3)c3c(c2C1)COC(C)C3` (stereo not given), with “inactive”; and `C/C=C/C1Oc2ccc(OC)cc2N2C(=O)C(C)C(OCOC)C12` (stereo not given), with “inactive”.
